# From PubChem BioAssay AID1347076 (National Center for Advancing Translational Sciences (NCATS), 2019)
# Hit rate of the full screen: of about 400,000 compounds, about 13,000 (3.2%) were called active. Another 18% or so got no clear call; they are omitted. What follows is part of a selection rich in actives, with near analogues and random picks from the rest. Values without a mark were called inactive. The call rests on the fitted dose curve; in most records, active means well fitted cell-killing curve with a large enough effect; inconclusive means small, poorly fitted or top-dose-only effect, or effect the other way; inactive means flat fitted curve, though single readings scatter.
# Assay: qHTS assay for MDR1-selective chemotherapeutics: Primary screen using the drug-selected MDR subline cells KB-V1; further: nearly all actives have a fitted effect of over 60% in size
# Settings: KB-V1 MDR cells viability, CellTiter-Glo, 72 h; series mostly up to 46.1 µM; activity change, negative = cytotoxicity: at the top concentration
# How it was run: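 Cells of the MDR subline KB-V1 are plated, dosed with compound at multiple concentrations, and incubated 72 h at 37 degrees C; CellTiter-Glo is then added and luminescence read after 10 min.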
# On the % scale 0 is the no-effect control and ±100 the full control effect; potency means the concentration at half of the fitted maximal effect.
SMILES,"activity change, negative = cytotoxicity [%]",Potency
CCOC(=O)c1c(-c2ccc(-c3ccccc3)cc2)csc1NC(=O)CCC(=O)O,23,–
CC(=NNC(N)=O)C1CC2CCC1CC2 (centres undefined),-4.44,–
COc1cc(-c2nnc(NC(=O)CS(=O)(=O)c3ccc(Cl)cc3)o2)cc(OC)c1OC,-2.72,–
O=C1c2ccccc2NC(c2ccc(-c3cccc(Cl)c3)o2)N1O (centres undefined),–,4.61 µM (active)
CCc1cc(C(=O)N(CC)CC(=O)Nc2c(F)cccc2F)sc1C,-25.8,–
Cc1cc(C)c(S(=O)(=O)NN=C2c3ccccc3[C@H]3Cc4csc[n+]4[C@@H]23)c(C)c1,0,–
Cc1nc(C(F)(F)F)ccc1C(=O)N1CCC1(C)C(=O)NS(=O)(=O)c1ccccc1Cl (centres undefined),0.0203,–
COc1cccc(Cn2c(SCc3ccc(C(=O)N4CCC(C)CC4)cc3)nc3ccncc32)c1,9.9,–
CCn1cc(C(=O)NCc2ccccc2)c(=O)c2cc(S(=O)(=O)N3CCCCC3)ccc21,-5.6,–
COc1ccc(C2c3c(oc4ccccc4c3=O)C(=O)N2Cc2ccc3c(c2)OCO3)cc1 (centres undefined),12.9,–
CNCC(O)CN1CCN(c2ccccc2OC)CC1 (centres undefined),-1.79,–
Cn1c(NCc2cccnc2)nc2cc(-c3ccc(F)cc3)sc2c1=O,-1.46,–
Cc1csc[n+]1CCC1CCCCC1,5.44,–
Cc1cccc2nc(CSc3nc4[nH]ncc4c(=O)n3-c3cccc(Cl)c3)cc(=O)n12,–,23.1 µM (active)
O=C(CCc1nc(CN2CCN(S(=O)(=O)c3ccc(F)cc3)CC2)no1)N1CCCCC1,3.75,–
Cc1cc2ccccc2n1CCNC(=O)c1ccc(F)cc1,0,–
COC(C(=O)NCc1ccccc1C)c1ccccc1 (centres undefined),-24.3,–
Cc1cc([N+](=O)[O-])ccc1NC1CCCC1,–,16.4 µM (active)
CCOC(=O)C1C(c2ccc(O)cc2)NC(=O)NC1(O)C(F)(F)F (centres undefined),18,–
CCOC(=O)C1CCCN(C(=O)c2ccc(C)c(F)c2)CC1 (centres undefined),2.89,–
CCOC(=O)c1c(C)oc2ccc(OCC(=O)N(CC)CC)cc12,0,–
CC(C)C(=O)N1CCN(c2nc(-c3ccccc3)c3c(c2C#N)CC(C)(C)OC3)CC1,15.4,–
O=C(NCc1ccc2c(c1)OCO2)c1c(O)nc2sccn2c1=O,–,8.2 µM (active)
Cc1ccccc1S(=O)(=O)NC(=O)C1(C)CCN1C(=O)Cc1ccc(Cl)cc1Cl (centres undefined),4.1,–
O=C(NNS(=O)(=O)c1ccc(F)cc1)c1ccc([N+](=O)[O-])cc1Cl,-24.7,–

SMILES,"activity change, negative = cytotoxicity [%]",Potency
Cc1ccc(CN(C)C[C@@H]2OCc3cnnn3CCCC(=O)N([C@@H](C)CO)C[C@H]2C)cc1,16.2,–
CCOc1ccccc1NC(=O)C1CCCN(C(=O)Nc2ccccc2)C1 (centres undefined),-19.8,–
Cc1c(CN2CCC(CO)(CCOc3ccccc3)CC2)[nH]c2ccc(Cl)cc12,–,5.8 µM (active)
COc1ccc(CC(=O)NC(C)c2ccc(Cl)c(Cl)c2)cc1S(=O)(=O)N1CCOCC1 (centres undefined),–,23.1 µM (active)
CN(C)c1ccc(C=Nc2ccc(/C=C/c3ccnc4ccccc34)cc2)cc1,-1.45,–
O=C1NC(c2ccncc2)Nc2sc3c(c21)CCCC3 (centres undefined),–,20.6 µM (active)
CN1CCN(CCCCOc2cccc3ccccc23)CC1,-7.19,–
O=C(CNC(=O)c1cc2c(s1)CCC2)Nc1ccccc1Br,–,18.4 µM (active)
COc1ccccc1CNc1nc(Nc2ccccc2Cl)c2sccc2n1,-8.34,–
O=S1(=O)CC(N2CCN(CCO)CC2)CN1C1CCCC1 (centres undefined),-0.341,–
COc1cc(Cl)c(C)cc1Nc1nnc(-n2nc(C)cc2C)c2ccccc12,-12.2,–
CC(=O)Nc1ccc2nc(SCCOc3cc(C)cc(C)c3)sc2c1,-6.54,–
CCc1nc2onc(C)c2c(=O)n1CC(=O)O,20.4,–
COC(=O)c1ccccc1SC1CC(=O)N(c2cccc(C)c2)C1=O (centres undefined),-2.53,–
CCCCC(CCCC)c1ccc(C=Nc2ccc(/C=C/c3ccnc4ccccc34)cc2)cc1,0,–
COc1ccc(-c2[nH]nc(-c3ccccc3)c2-c2nc3ccccc3[nH]2)cc1,-2.23,–
Cc1ccc(-c2nn(CCC(=O)Nc3ccc(OC(F)(F)F)cc3)c(=O)c3ccccc23)cc1,-14.4,–
COc1ccc(NC(=O)CN2C(=O)CSc3ccc(S(=O)(=O)N4CCC(C)CC4)cc32)cc1,-1.13,–
CC1Cc2ccccc2N1C(=O)CSc1nc2ccccc2o1 (centres undefined),–,14.6 µM (active)
C[C@@H]1CN([C@@H](C)CO)C(=O)c2cc(NS(C)(=O)=O)ccc2O[C@@H](C)CCCCO[C@H]1CN(C)C(=O)Nc1ccc2c(c1)OCO2,15.5,–
COC(=O)[C@@]1(Cc2ccc(F)cc2)[C@H]2c3cc(C(=O)N(C)C)n(CCc4c[nH]c5ccc(OC)cc45)c3C[C@H]2CN1C(=O)c1ccccc1,–,18.4 µM (active)
O=C(COC(=O)CCc1c[nH]c2ccccc12)Nc1cccc(Cl)c1,19.9,–
CSc1ncnc2c1ncn2CCCNCc1ccco1,-0.21,–
Cc1ccc(CN(C)CC(=O)Nc2cccc([N+](=O)[O-])c2)o1,0,–
